Source: PubChem BioAssay (NCI)
This is part of a sample that, as a whole, favours compounds with a hit. Of some 83,000 tested, about 20% had one in any assay.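 Interpretation: 100, growth as untreated; towards 0, rising growth inhibition; 0, no net growth; 0 to -100, cell death. Compounds scoring below 10 were considered active.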 Unmarked numbers belong to inactive results. Activity calls are given as the source filed them.

Legend:
Assay in all cases: NCI-60 one-dose screen, 48 h (100 = growth as untreated, 0 = no growth, -100 = all killed)
[1] = tested on: SR leukemia; conditions: 10 µM unless noted
[2] = tested on: RPMI-8226 leukemia; conditions: 10 µM unless noted
[3] = tested on: OVCAR-8 ovarian
[4] = tested on: OVCAR-4 ovarian
[5] = tested on: SK-OV-3 ovarian; conditions: 10 µM unless noted
[6] = tested on: IGROV1 ovarian
[7] = tested on: OVCAR-3 ovarian
[8] = tested on: HS 578T breast
[9] = tested on: NCI/ADR-RES ovarian; conditions: 10 µM unless noted
[10] = tested on: T-47D breast
[11] = tested on: BT-549 breast
[12] = tested on: MDA-MB-435 melanoma
[13] = tested on: SW-620 colon
[14] = tested on: MCF7 breast
[15] = tested on: HCT-116 colon
[16] = tested on: HCC-2998 colon
[17] = tested on: KM12 colon
[18] = tested on: OVCAR-5 ovarian; conditions: 10 µM unless noted

For `CN(C)CCCn1c2nc(=O)[nH]c(=O)c-2nc2cc(Cl)c(Cl)cc21`, the growth [1] was 83.7%, the growth [2] was 73.6% and the growth ([3]; 10 µM unless noted) was 50%. For the same compound, the growth ([4]; 10 µM unless noted) was 81.8%, the growth [5] was 109% and the growth ([6]; 10 µM unless noted) was 54%. The growth ([7]; 10 µM unless noted) was -20.9% (active), the growth ([8]; 10 µM unless noted) was 106% and the growth [9] was 85.9%. The growth ([10]; 10 µM unless noted) was 34.8%, the growth ([11]; 10 µM unless noted) was 113% and the growth ([12]; 10 µM unless noted) was 106%. For the same compound, the growth ([13]; 10 µM unless noted) was 13.6%, the growth ([14]; 10 µM unless noted) was 4.93% (active) and the growth ([15]; 10 µM unless noted) was -18.5% (active). The growth ([16]; 10 µM unless noted) was 91.6% and the growth ([17]; 10 µM unless noted) was 57.5%.
For `Cc1ccc2nc3ccccc3c(NCc3ccc(Cl)cc3)c2c1`, the growth [1] was -9.22% (active), the growth [2] was -28.5% (active) and the growth ([3]; 10 µM unless noted) was 52.4%. The growth ([4]; 10 µM unless noted) was 37.5%, the growth ([6]; 10 µM unless noted) was 27.1% and the growth ([7]; 10 µM unless noted) was 70.9%. For the same compound, the growth ([8]; 10 µM unless noted) was 77.8%, the growth [9] was 42% and the growth ([10]; 10 µM unless noted) was 57.9%. For the same compound, the growth ([11]; 10 µM unless noted) was 75.6%, the growth ([12]; 10 µM unless noted) was 70.3% and the growth ([13]; 10 µM unless noted) was 32.1%. The growth ([14]; 10 µM unless noted) was -20.8% (active), the growth ([15]; 10 µM unless noted) was 14.7% and the growth ([16]; 10 µM unless noted) was -79% (active). For the same compound, the growth ([17]; 10 µM unless noted) was 77.1%.
In the case of `O=C1/C(=C/c2cn(-c3ccccc3)nc2-c2ccccc2)SC(=S)N1c1ccc(Cl)cc1`, the growth [1] was 39.5%, the growth [2] was 78.8% and the growth ([3]; 10 µM unless noted) was 64.5%. It also gave a growth ([4]; 10 µM unless noted) of 80.3%, a growth [5] of 104% and a growth ([6]; 10 µM unless noted) of 69.1%. It also gave a growth ([7]; 10 µM unless noted) of 83.4%, a growth ([8]; 10 µM unless noted) of 83.7% and a growth [9] of 85.7%. The growth ([10]; 10 µM unless noted) was 82.1%, the growth ([12]; 10 µM unless noted) was 74.1% and the growth ([13]; 10 µM unless noted) was 84.4%. For the same compound, the growth ([14]; 10 µM unless noted) was 82.2%, the growth ([15]; 10 µM unless noted) was 64.1% and the growth ([16]; 10 µM unless noted) was 76.3%. For the same compound, the growth ([17]; 10 µM unless noted) was 60.5%.
`COc1cc(-c2nc(SCCC(C)C)nc(Nc3ccc(F)cc3)c2C#N)cc(OC)c1OC` gave a growth [1] of 73.1%, a growth [2] of 91.2% and a growth ([3]; 10 µM unless noted) of 40.7%. The growth ([4]; 10 µM unless noted) was 2.39% (active), the growth [5] was 47.3% and the growth ([6]; 10 µM unless noted) was 69.6%. For the same compound, the growth ([7]; 10 µM unless noted) was 19.8%, the growth ([8]; 10 µM unless noted) was 50.1% and the growth [9] was 77.7%. For the same compound, the growth ([10]; 10 µM unless noted) was 65.7%, the growth ([11]; 10 µM unless noted) was 74.9% and the growth ([12]; 10 µM unless noted) was 79.4%. For the same compound, the growth ([13]; 10 µM unless noted) was 80.1%, the growth ([14]; 10 µM unless noted) was 87% and the growth ([15]; 10 µM unless noted) was 22%. The growth ([16]; 10 µM unless noted) was 102% and the growth ([17]; 10 µM unless noted) was 78.6%.
Compound `CN(C)CCNc1ncc(F)c(-c2cnc3cc(-c4cnn(C)c4)ccn23)n1` has a growth [2] of 98.3% [0.005 µM], a growth ([3]; 0.005 µM) of 99.9% and a growth ([3]; 30 µM) of 54.3%. For the same compound, the growth ([4]; 0.005 µM) was 105%, the growth ([4]; 30 µM) was 38.6% and the growth [5] was 21% [30 µM]. For the same compound, the growth ([6]; 0.005 µM) was 108%, the growth ([6]; 30 µM) was 22.6% and the growth ([7]; 0.005 µM) was 109%. For the same compound, the growth ([7]; 30 µM) was 75.3%, the growth ([8]; 0.005 µM) was 101% and the growth ([8]; 30 µM) was 60%. The growth ([10]; 0.005 µM) was 110%, the growth ([10]; 30 µM) was 81.7% and the growth ([11]; 0.005 µM) was 97.8%. It also gave a growth ([11]; 30 µM) of 69.4%, a growth ([12]; 0.005 µM) of 101% and a growth ([12]; 30 µM) of 43.1%. The growth ([13]; 0.005 µM) was 103%, the growth ([13]; 30 µM) was 25.7% and the growth ([14]; 0.005 µM) was 93.9%. For the same compound, the growth ([14]; 30 µM) was 49.5%, the growth ([15]; 0.005 µM) was 100% and the growth ([15]; 30 µM) was 24.3%. The growth ([16]; 0.005 µM) was 116%, the growth ([16]; 30 µM) was 54.5% and the growth ([17]; 0.005 µM) was 87.8%. The growth ([17]; 30 µM) was 10.7%.
`C[C@@H]1CC[C@@H]2[C@@H]1[C@H](OC(=O)/C=C/c1ccccc1)[C@]1(c3ccccc3)C[C@@H](NC(=O)CO)[C@@]2(C)O1` gave a growth [1] of 90.4%, a growth [2] of 92.2% and a growth ([3]; 10 µM unless noted) of 93.9%. It also gave a growth ([4]; 10 µM unless noted) of 97.2%, a growth [5] of 90.4% and a growth ([6]; 10 µM unless noted) of 102%. The growth ([7]; 10 µM unless noted) was 108%, the growth ([8]; 10 µM unless noted) was 92% and the growth [9] was 93%. For the same compound, the growth ([10]; 10 µM unless noted) was 93.3%, the growth ([11]; 10 µM unless noted) was 114% and the growth ([12]; 10 µM unless noted) was 100%. The growth ([13]; 10 µM unless noted) was 104%, the growth ([14]; 10 µM unless noted) was 79.4% and the growth ([15]; 10 µM unless noted) was 100%. It also gave a growth ([16]; 10 µM unless noted) of 104% and a growth ([17]; 10 µM unless noted) of 94.8%.
For `Cc1ccc(-c2nc3nc(-c4ccccc4)nc(N4CCN(S(=O)(=O)c5ccccc5)CC4)c3o2)cc1`, the growth [1] was 104%, the growth [2] was 105% and the growth ([3]; 10 µM unless noted) was 75.5%. The growth [18] was 99%, the growth ([4]; 10 µM unless noted) was 99.6% and the growth ([6]; 10 µM unless noted) was 89.2%. For the same compound, the growth ([7]; 10 µM unless noted) was 93%, the growth ([8]; 10 µM unless noted) was 43.1% and the growth ([10]; 10 µM unless noted) was 94.5%. It also gave a growth ([12]; 10 µM unless noted) of 95.7%, a growth ([13]; 10 µM unless noted) of 92.9% and a growth ([14]; 10 µM unless noted) of 92.7%. It also gave a growth ([15]; 10 µM unless noted) of 65.2%, a growth ([16]; 10 µM unless noted) of 102% and a growth ([17]; 10 µM unless noted) of 104%.
